Screening data (PubChem)
In the library only some 21% were active in any assay of this set; here they are far more common.
Pf growth 96h: Primary qHTS for delayed death inhibitors of the malarial parasite plastid, 96 hour incubation. 6.9% of 320,000 active. Potency, µM (doses to about 28.7 µM), for inactives: top-dose activity change, negative = inhibition, most hits filed as inhibitors. P. falciparum luciferase reporter growth, 96 h; active = well fitted inhibition curve with a large enough effect; inconclusive = small, poorly fitted or top-dose-only effect, or another doubt; inactive = no such curve, though single readings can be large or run the other way; note: potency is the fitted concentration of half-maximal effect; % is set by controls: 0 for no effect and ±100 for the full control effect
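Infected RBCs, 2% Hct / 0.05% parasitemia final; luciferase-reporter P. falciparum; cpd 96 h, 37 C, 5% CO2; luciferase detection reagent; luminescence.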
Cycloheximide cs: Cycloheximide Counterscreen for Small Molecule Inhibitors of Shiga Toxin; cell reporter, cycloheximide protein synthesis inhibition counterscreen; max response, %; 12% of 300,000 active; in the data active = max response mostly above about 13%, no sharp cut-off; inactive = mostly below about 14%; note: read at 38.3 µM for the half of the compounds with a filed dose; 0% is about no effect
Shiga inhibitor: A qHTS for Small Molecule Inhibitors of Shiga Toxin. Vero cells, Shiga toxin protein synthesis inhibition reporter. inhibition, % at 38.7 µM. 9.2% of 290,000 active. AID 2315, 2010; in the data active = inhibition mostly above about 28%, no sharp cut-off; inactive = mostly below about 43%; note: 0% is about no effect
SARS PLP yeast: qHTS of Yeast-based Assay for SARS-CoV PLP; Potency, µM (doses to about 32.9 µM), for the others: at the highest dose activity, positive = growth rescue, most hits filed as activators; AID 485353, 2010; 0.19% of 330,000 active; S. cerevisiae expressing SARS-CoV PLpro, growth rescue; note: potency is the fitted concentration of half-maximal effect; 0% is about no effect; nearly all actives have a fitted effect of over 55% in size
Pf growth 48h: Primary qHTS for delayed death inhibitors of the malarial parasite plastid, 48 hour incubation | AID 504832, 2011 | 5.9% of 310,000 active | Potency, µM (doses to about 28.7 µM), for the others: at the highest dose activity change, negative = inhibition, actives largely listed as inhibitors | P. falciparum luciferase growth in erythrocytes, 48 h; active = well fitted inhibition curve with a large enough effect; inconclusive = small, poorly fitted or top-dose-only effect, or another doubt; inactive = no such curve, though single readings can be large or run the other way; note: potency is the fitted concentration of half-maximal effect; % is set by controls: 0 for no effect and ±100 for the full control effect
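Compounds are pin-transferred into medium, infected erythrocytes (2% hematocrit, 0.1% parasitemia final) are added, and plates sit one parasite generation at 37 C in 5% CO2. Detection reagent is then added and luminescence measured.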
NS1 inh: qHTS Assay for Inhibitors of Influenza NS1 Protein Function. Potency, µM (titrated, usually from 46.1 µM), without a hit: at the top dose activity, positive = more growth. 0.4% of 270,000 active. AID 2326, 2010; note: potency is the fitted concentration of half-maximal effect; actives are rising curves; nearly all actives have a fitted effect of over 50% in size
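Recovery from NS1-induced slow growth read by OD600 in budding yeast switched to galactose assay medium (pH 6.0, -URA) at 1:100 dilution. Compound 23 nl per well; the matching strain lacking NS1 serves as control.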
Numbers without * were called inactive; u = inconclusive; x = no result shown; + = active, no number; [ ] = dose if it differs, or a comment. Unless noted, calls come from the whole dose curve.

SMILES	Pf growth 96h	Cycloheximide cs	Shiga inhibitor	SARS PLP yeast	Pf growth 48h	NS1 inh
O=C(CNC(=O)c1ccccc1)NCc1nc2ccccc2[nH]1	4%	x	x	1%	4%	x
Cn1c(N)c(C(=O)COC(=O)c2cc(-c3ccco3)nc3ccccc23)c(=O)n(Cc2ccccc2)c1=O	9.3µM*	11	-8	-3%	u	14µM*
COc1cccc2cc(C(=O)OC3CCN(C)CC3)c(=O)oc12	12µM*	1	-9	4%	5%	4%
CN(CC(=O)NCc1ccncc1)S(=O)(=O)c1ccc(Cl)cc1	-1%	-2	-18	0%	14%	2%
Cc1ccc(S(=O)(=O)Oc2cc(S(=O)(=O)O)cc3cc(S(=O)(=O)O)cc(N)c23)cc1	x	x	x	x	x	-3%
COc1ccccc1C(=O)NCCC(=O)Nc1cccc(C)n1	41%	22*	13	-5%	20%	-11%
FC(F)(F)c1ccc2c(c1)[nH]c(=S)n2C1CC1	74%	-1	-22	22%	-9%	x
COc1ccc(CCNC(=O)C23CN(Cc4ccccc4)CC2C(c2ccc([N+](=O)[O-])cc2)=NO3)cc1 (stereo not drawn)	u	7	8	0%	5.2µM*	2%
CN(C)S(=O)(=O)c1cc(C(=O)Nc2ccccc2C(=O)NC2CC2)ccc1Cl	u	x	x	4%	u	x
O=C(NCCc1nc2ccccc2[nH]1)c1cccc(Br)c1	7%	-2	-3	4%	-8%	5%
O=C(CSc1nnc(-c2c[nH]c3ccccc23)o1)N1CCCCC1	u	26*	70*	-2%	29%	-16%
CC(C)CC(=O)Nc1ccc2oc(-c3cccnc3)nc2c1	x	26*	37	-5%	10%	-15%
Cc1c(C(=O)N2CCOCC2)sc2nc(-c3ccccc3)cn12	x	21*	43*	-3%	x	-12%
COc1ccccc1OCC(=O)N(Cc1nc(-c2ccccc2)no1)C1CCCCC1	x	15*	43	-25%	13µM*	-46%
CC1(CN2CCC(n3c(=O)[nH]c4ccccc43)CC2)OCc2ccccc2-n2cccc21 (stereo not drawn)	13µM*	4	-12	x	15µM*	x
COc1ccc(C(=O)N2CCNC(=O)C2CC(=O)Nc2ccc(C)c(C)c2)cc1 (stereo not drawn)	9.3µM*	0	-17	-1%	11%	5%
O=C(O)c1c(NC(=O)c2cccc3ccccc23)sc2c1CCC2	-8%	-2	16	-25%	x	-79%
Cc1ccc(-c2nn(Cc3ccccc3)cc2C=O)cc1	89%	85*	55*	-39%	83%	-14%
N#CC1=C(N)OC2=C(CCc3ccccc32)C1c1ccccc1 (stereo not drawn)	27%	12	-6	-13%	12µM*	-25%
O=C(NCc1cccc2ccsc12)c1cccs1	43%	x	x	-1%	19%	x
COc1ccc(Cl)c2sc(NC(=O)C3=COCCO3)nc12	193%	x	x	9%	112%	x
Cc1nn(Cc2ccc(Cl)cc2)c(C)c1NC(=O)c1noc2c1CCc1ccccc1-2	59%	-5	-19	-6%	x	-1%
CC(=O)CSCc1ccccn1	x	x	x	x	x	0%
CCc1nnc(NC(=O)c2ccc(S(C)(=O)=O)cc2)s1	182%	5	4	0%	70%	-4%
O=C(Nc1ccccc1-c1ccccc1)c1ccc(NC(=O)c2ccco2)cc1	x	-1	-15	-12%	12µM*	-54%
SMILES	Pf growth 96h	Cycloheximide cs	Shiga inhibitor	SARS PLP yeast	Pf growth 48h	NS1 inh
Cc1nc2cc3ccccc3cc2c(=O)[nH]1	37%	31*	46*	-31%	x	-63%
Cc1ccc(C)c(NC(=O)CSc2nc3ccc(N4C(=O)c5ccccc5C4=O)cc3s2)c1	4.1µM*	-3	-6	-6%	41%	7%
O=C(CCS(=O)(=O)c1ccccc1)NCCS(=O)(=O)c1ccccc1	18%	4	-6	2%	-5%	x
CN(Cc1cn[nH]c1-c1ccc(-c2ccccc2)cc1)CC1CCOCC1	-22%	17*	38	-2%	2%	-1%
Cc1ccc2nc(-c3ccc(NC(=O)c4ccco4)cc3)[nH]c2c1	x	39*	75*	-5%	u	-12%
Cc1ccc(NC(=O)COC(=O)C2=COCCO2)cc1	u	20*	48	4%	33%	2%
COc1ccc(COC(=O)Nc2cn(C)nc2C(F)(F)F)cc1	32%	-3	-8	-1%	17%	5%
Cc1cc2c(s1)c1cnn(Cc3ccc(-c4ccccc4)cc3)c(=O)c1n2C	x	-3	-7	x	x	x
COC(=O)c1c(NC(=O)c2ccccc2C(=O)O)sc2c1CCC2	-14%	-4	x	7%	26%	27%
CN(Cc1ccccc1)C(=S)NC(=O)c1ccc(-c2ccccc2)cc1	7.4µM*	6	0	11%	u	-16%
CCCC1(C(=O)OC)NC(c2cc(OC)c(OC)c(OC)c2)C2C(=O)N(CC)C(=O)C21 (stereo not drawn)	47%	-1	1	-3%	-1%	-5%
N#Cc1c(N)nc(SCc2ccccn2)c(C#N)c1-c1cccs1	x	1	-12	3%	u	13%
Cc1ccnc2nc(C(=O)OCC(=O)c3c[nH]c4ccccc34)nn12	31%	-3	-9	0%	63%	-2%
CCOC(=O)c1nn(-c2ccc(F)cc2)c2c1CC/C2=C/c1ccccc1	15%	-5	-14	-20%	-8%	4%
CCc1ccc(-n2ccc(=O)c(C(=O)O)n2)cc1	36%	-1	3	-4%	18%	4%
O=C(Cc1ccc(Cl)cc1)NCc1ccccc1Cl	12%	50*	115	1%	119%	x
COCCNC(=O)Cn1cc(C(=O)c2ccco2)c2ccccc21	-11%[1.15 µM]	-4	36	1%	-6%	x
N/C(=N\c1nc2ccccc2o1)NC(=O)c1ccccc1	62%	46*	49*	-10%	x	-10%
Cc1csc(NC(=O)c2cccc(Cn3nc(C)c(Br)c3C)c2)n1	x	3	41	-12%	u	1%
